Assay results from the supplement of paper PMC10849652.
The full data set covers some 7,900 targets. This sample favours those with a hit. About 0.6% of all pairs of compound and target were hits. Values without a mark were called inactive.

Tests used:
Experiment in all cases: log2 fold change, soluble protein after heating vs DMSO (PISA); higher = thermal stabilisation; K562 cells, 10 uM, 30 min; active = over 0.2 and 3.5 SD of the protein, either way, in both replicates (recomputed)
[1] = compound: CC1=C(C=C(C=C1)NC(=O)C2=CC(=CC=C2)C(C)(C)C#N)NC3=CC4=C(C=C3)N=CN(C4=O)C
Method in brief: (§1)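 Thermal stability values are relative to control samples and come from duplicates. They are expressed as log2 fold changes. For measurement, K562 cells (2×10^6 cells/mL) received 10 μM compound for 30 min, and aliquots were heated for 3 min over 48°C-58°C, pooled, and extracted at 4°C in PBS with 0.5% NP-40. Soluble protein, the supernatant after 21,000xg for 90 min, was quantified by TMTpro 16plex LC-MS/MS with equalised channel sums.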

Nexturastat A = compound: CCCCN(Cc1ccc(C(=O)NO)cc1)C(=O)Nc1ccccc1 [Nexturastat A]
Method in brief: as §1

vemurafenib = compound: CCCS(=O)(=O)Nc1ccc(F)c(C(=O)c2c[nH]c3ncc(-c4ccc(Cl)cc4)cc23)c1F [vemurafenib]
Method in brief: as §1

[2] = compound: CCCc1cc(C)[nH]c(=O)c1CNC(=O)c1cc(-c2ccnc(N3CCN(C)CC3)c2)cc2c1cnn2C(C)C
Method in brief: as §1

givinostat = compound: CCN(CC)Cc1ccc2cc(COC(=O)Nc3ccc(C(=O)NO)cc3)ccc2c1 [givinostat]
Method in brief: as §1

barasertib = compound: CCN(CCCOc1ccc2c(Nc3cc(CC(=O)Nc4cccc(F)c4)[nH]n3)ncnc2c1)CCOP(=O)(O)O [barasertib]
Method in brief: as §1

[3] = compound: CC1=C(C=C(C=C1)NC(=O)C2=CC(=CC=C2)N(C)C)NC(=O)C3=CC=C(C=C3)O
Method in brief: as §1

[4] = compound: CC1=CC=C(C=C1)SC2=C3C=C(SC3=CN=C2)C(=O)N
Method in brief: as §1

[5] = compound: CCCS(=O)(=O)Nc1ccc(F)c(C(=O)c2c[nH]c3ncc(Cl)cc23)c1F
Method in brief: as §1

[6] = compound: CC1=NC(=CC=C1)C2=C(N=C(N2)C(C)(C)C)C3=CC4=NC=CN=C4C=C3
Method in brief: as §1

Sequence of UniProt A1X283 (A1X283 whole entry, looked up): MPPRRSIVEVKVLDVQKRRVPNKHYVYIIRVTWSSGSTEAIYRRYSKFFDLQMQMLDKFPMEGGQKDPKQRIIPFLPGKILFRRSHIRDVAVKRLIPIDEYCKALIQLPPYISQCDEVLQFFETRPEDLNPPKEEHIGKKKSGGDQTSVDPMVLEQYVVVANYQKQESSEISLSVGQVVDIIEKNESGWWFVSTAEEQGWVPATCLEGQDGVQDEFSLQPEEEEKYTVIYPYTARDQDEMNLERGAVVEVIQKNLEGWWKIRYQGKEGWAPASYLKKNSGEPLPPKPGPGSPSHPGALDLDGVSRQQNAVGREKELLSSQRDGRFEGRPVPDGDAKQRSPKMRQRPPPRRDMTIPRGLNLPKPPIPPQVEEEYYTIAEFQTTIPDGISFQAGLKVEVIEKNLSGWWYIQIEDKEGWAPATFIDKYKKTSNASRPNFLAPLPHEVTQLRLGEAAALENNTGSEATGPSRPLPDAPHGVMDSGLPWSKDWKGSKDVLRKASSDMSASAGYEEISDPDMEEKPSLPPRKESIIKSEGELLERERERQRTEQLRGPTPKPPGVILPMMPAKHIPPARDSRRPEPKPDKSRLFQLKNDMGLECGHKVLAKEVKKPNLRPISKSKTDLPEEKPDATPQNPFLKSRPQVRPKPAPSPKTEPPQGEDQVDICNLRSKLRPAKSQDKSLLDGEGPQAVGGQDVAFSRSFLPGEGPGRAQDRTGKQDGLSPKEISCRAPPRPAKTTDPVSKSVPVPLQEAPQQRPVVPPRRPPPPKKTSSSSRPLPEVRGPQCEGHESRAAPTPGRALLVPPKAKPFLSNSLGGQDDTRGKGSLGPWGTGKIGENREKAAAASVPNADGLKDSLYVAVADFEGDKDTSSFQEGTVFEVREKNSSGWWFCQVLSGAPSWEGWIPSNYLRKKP
Sequence of UniProt Q13796 (Q13796 whole entry, looked up): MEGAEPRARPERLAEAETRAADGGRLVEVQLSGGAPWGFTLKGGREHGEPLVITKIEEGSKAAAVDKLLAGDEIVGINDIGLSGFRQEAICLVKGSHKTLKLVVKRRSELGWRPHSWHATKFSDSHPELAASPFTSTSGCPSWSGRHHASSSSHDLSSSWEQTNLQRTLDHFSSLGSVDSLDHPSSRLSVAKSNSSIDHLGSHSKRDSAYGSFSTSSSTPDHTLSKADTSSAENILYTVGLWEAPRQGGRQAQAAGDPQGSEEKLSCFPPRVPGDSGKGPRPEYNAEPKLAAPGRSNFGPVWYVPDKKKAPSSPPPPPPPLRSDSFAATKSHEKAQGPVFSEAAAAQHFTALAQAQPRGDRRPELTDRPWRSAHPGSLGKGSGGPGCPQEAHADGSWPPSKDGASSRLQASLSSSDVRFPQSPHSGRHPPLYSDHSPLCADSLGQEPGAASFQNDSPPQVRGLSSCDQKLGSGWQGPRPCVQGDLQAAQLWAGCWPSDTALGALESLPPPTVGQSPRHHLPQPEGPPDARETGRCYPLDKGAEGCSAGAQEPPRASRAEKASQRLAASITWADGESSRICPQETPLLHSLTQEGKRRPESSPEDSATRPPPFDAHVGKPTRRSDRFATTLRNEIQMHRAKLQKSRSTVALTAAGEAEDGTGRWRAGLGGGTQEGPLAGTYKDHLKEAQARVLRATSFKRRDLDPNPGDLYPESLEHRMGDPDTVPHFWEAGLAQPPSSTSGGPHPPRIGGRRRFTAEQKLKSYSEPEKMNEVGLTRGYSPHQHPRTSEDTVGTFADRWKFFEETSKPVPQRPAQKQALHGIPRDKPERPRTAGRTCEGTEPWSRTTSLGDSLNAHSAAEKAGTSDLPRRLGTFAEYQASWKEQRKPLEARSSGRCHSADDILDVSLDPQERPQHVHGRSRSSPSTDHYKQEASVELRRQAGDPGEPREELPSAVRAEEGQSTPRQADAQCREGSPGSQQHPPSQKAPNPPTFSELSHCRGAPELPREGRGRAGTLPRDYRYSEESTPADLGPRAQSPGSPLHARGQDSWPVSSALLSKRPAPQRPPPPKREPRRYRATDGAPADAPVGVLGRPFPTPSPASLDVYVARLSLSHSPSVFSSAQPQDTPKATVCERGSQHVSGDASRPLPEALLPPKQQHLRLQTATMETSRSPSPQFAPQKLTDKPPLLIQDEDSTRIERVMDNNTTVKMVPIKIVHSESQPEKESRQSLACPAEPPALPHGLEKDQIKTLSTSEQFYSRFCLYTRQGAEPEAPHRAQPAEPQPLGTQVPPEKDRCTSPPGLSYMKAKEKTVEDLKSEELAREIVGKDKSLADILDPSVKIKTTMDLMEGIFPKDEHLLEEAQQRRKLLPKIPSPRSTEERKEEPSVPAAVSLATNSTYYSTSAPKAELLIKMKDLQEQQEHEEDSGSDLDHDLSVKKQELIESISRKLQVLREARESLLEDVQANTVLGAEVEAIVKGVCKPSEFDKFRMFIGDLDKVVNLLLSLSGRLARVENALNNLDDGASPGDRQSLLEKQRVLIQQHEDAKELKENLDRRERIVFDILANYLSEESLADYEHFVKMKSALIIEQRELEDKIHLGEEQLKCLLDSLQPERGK
Sequence of UniProt O75582 (O75582 whole entry, looked up): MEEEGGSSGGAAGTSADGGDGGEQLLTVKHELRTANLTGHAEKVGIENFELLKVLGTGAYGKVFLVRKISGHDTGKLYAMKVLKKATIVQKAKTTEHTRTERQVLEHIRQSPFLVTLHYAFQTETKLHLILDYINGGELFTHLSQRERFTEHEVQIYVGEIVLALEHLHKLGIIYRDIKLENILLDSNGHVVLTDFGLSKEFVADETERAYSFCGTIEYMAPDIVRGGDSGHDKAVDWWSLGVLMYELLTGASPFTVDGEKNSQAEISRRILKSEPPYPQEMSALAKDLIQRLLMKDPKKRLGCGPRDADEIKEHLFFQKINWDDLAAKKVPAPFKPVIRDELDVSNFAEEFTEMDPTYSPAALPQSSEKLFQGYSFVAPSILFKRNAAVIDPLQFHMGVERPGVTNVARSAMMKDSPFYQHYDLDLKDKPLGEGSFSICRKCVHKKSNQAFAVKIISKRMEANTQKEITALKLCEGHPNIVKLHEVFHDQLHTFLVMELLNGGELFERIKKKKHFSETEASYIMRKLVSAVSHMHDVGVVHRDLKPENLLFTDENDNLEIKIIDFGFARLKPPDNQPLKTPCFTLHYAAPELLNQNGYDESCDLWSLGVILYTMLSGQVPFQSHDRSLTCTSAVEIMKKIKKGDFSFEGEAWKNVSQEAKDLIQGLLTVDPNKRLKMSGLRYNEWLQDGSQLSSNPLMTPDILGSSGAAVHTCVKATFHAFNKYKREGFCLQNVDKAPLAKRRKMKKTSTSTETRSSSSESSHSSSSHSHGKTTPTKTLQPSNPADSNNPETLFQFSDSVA
Sequence of UniProt P43003 (P43003 whole entry, looked up): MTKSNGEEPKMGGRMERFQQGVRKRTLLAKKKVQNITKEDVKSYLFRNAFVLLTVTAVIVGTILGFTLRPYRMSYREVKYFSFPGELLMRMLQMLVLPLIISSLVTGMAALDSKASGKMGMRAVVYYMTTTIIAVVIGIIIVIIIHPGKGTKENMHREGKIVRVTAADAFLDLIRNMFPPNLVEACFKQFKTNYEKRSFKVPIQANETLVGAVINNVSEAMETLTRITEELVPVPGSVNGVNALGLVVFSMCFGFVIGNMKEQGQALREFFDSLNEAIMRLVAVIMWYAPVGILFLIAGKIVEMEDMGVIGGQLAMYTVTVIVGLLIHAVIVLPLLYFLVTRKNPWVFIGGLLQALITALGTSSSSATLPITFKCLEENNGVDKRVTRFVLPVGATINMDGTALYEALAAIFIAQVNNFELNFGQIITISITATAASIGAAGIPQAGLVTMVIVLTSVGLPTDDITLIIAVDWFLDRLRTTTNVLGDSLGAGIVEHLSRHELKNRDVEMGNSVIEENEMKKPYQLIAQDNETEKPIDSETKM
Sequence of UniProt Q96NL6 (Q96NL6 whole entry, looked up): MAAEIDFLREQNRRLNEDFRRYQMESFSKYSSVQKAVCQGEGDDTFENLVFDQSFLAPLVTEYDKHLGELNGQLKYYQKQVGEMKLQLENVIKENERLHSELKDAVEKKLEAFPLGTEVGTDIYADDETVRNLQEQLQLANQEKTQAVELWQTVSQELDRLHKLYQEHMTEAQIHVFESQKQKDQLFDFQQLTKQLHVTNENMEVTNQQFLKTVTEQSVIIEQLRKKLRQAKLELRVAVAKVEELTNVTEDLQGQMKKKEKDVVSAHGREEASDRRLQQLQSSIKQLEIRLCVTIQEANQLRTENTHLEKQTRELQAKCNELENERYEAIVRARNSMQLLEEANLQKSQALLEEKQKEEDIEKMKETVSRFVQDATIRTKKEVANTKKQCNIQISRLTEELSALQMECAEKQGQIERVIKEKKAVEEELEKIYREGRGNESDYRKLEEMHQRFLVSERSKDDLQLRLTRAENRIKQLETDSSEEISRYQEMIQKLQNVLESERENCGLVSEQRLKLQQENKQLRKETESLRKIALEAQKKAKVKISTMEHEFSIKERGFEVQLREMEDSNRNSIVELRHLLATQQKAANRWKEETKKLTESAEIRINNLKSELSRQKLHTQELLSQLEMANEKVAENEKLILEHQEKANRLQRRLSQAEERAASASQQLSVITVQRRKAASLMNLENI
Sequence of UniProt O95716 (O95716 whole entry, looked up): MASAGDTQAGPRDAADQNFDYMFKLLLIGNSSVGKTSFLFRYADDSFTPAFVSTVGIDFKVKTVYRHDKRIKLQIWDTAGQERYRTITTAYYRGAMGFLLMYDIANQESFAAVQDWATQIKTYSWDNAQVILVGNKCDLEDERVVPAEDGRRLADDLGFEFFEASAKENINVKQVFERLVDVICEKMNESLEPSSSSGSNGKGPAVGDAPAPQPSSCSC
Sequence of UniProt Q9BWJ5 (Q9BWJ5 whole entry, looked up): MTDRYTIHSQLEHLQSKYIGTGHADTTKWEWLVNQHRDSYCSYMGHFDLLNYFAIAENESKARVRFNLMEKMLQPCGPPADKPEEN
Sequence of UniProt P60903 (P60903 whole entry, looked up): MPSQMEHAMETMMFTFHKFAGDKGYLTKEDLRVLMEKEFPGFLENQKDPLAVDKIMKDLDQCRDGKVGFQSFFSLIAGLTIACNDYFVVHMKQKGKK

Target | log2 fold change [1] | log2 fold change (Nexturastat A) | log2 fold change (vemurafenib) | log2 fold change [2] | log2 fold change (givinostat) | log2 fold change (barasertib) | log2 fold change [3] | log2 fold change [4] | log2 fold change [5] | log2 fold change [6]
SH3PXD2B (UniProt A1X283) | -0.029 | -0.052 | -0.145 | 0.187 | -0.548 (active) | 0.043 |  |  |  | 
SCAMP2 (UniProt O15127) | -0.032 | -0.061 | 0.081 | 0.013 | -0.085 | -0.029 | -0.032 | 0.046 | 0.043 | 
SDHAF4 (UniProt Q5VUM1) | -0.066 | -0.039 |  | -0.035 | 0.368 (active) | -0.018 |  | 0.053 | -0.065 | 0.022
SDCBP isoform 2 (UniProt O00560) | 0.06 | 0.149 |  | -0.048 | -0.008 | 0.046 | -0.058 | 0.004 | 0.076 | 
SCLT1 (UniProt Q96NL6) | -0.057 |  | 0.045 | 0.01 |  | 0.049 |  |  |  | -0.161
RPS3 (UniProt E9PJN9) |  |  |  |  |  |  | 0.125 |  |  | 
RRP36 (UniProt Q96EU6) | 0.001 | 0.24 | -0.117 | 0.136 | 0 | -0.218 | -0.168 | -0.045 | 0.002 | 
SEMG2 (UniProt Q02383) | -0.038 | -0.062 |  | -0.097 |  | 0.015 |  |  |  | 
SAFB2 (UniProt K7EQU4) |  | 0.111 |  |  |  | 0.295 |  |  |  | 0.057
S100A10 (UniProt P60903) | 0.128 |  |  |  |  | 0.113 |  | 0.181 | -0.086 | 
SF3B5 (UniProt Q9BWJ5) | 0.003 | 0.042 | -0.055 | -0.009 | 0.129 | -0.12 |  | 0.072 | -0.027 | 0.111
RICTOR isoform 3 (UniProt Q6R327) | -0.09 | 0.25 |  |  | -0.057 |  |  | 0.074 | 0.018 | 
SHROOM2 (UniProt Q13796) | -0.104 | 0.763 (active) | -0.078 | -0.207 | 0.238 | 0.071 |  | 0.011 | -0.179 | -0.206
RALGPS2 (UniProt Q86X27) |  | 1.06 (active) | 0.023 | -0.128 | -0.147 | -0.116 |  |  |  | -0.234
RAP2C (UniProt Q9Y3L5) | -0.064 | 0 | 0.066 | -0.052 | -0.044 | -0.031 | 0.052 | -0.03 | -0.13 | 
RNF2 (UniProt Q99496) | 0.155 | 0.024 | -0.066 | 0.07 | -0.04 | -0.002 |  | 0.051 | 0.061 | 0.022

Target | log2 fold change [1] | log2 fold change (Nexturastat A) | log2 fold change (vemurafenib) | log2 fold change [2] | log2 fold change (givinostat) | log2 fold change (barasertib) | log2 fold change [3] | log2 fold change [4] | log2 fold change [5] | log2 fold change [6]
SLC12A5 (UniProt Q9H2X9) | 0.074 | 0.001 | -0.105 | -0.018 | 0.016 | -0.004 |  | 0.108 | 0.081 | 0.198
RABGAP1L isoform 5 (UniProt Q5R372) | -0.106 | -0.009 |  | -0.197 | -0.013 | 0 |  | -0.047 | -0.016 | -0.055
RNF41 (UniProt Q9H4P4) |  |  |  |  |  | -0.15 |  |  |  | 
RBM6 (UniProt P78332) | -0.009 |  |  | -0.079 |  |  |  | -0.056 | 0.031 | 0.092
RAPGEF4 (UniProt Q8WZA2) | -0.046 | 0.245 | -0.267 | -0.203 | 0.248 | 0.041 |  |  |  | -0.235
RPS19 (UniProt M0R2L9) |  |  |  | 0.113 |  |  |  | -0.169 | -0.98 | 
SDC3 (UniProt O75056) | 0.091 | 0.016 | 0.073 |  |  |  |  |  |  | 
RPS6KA5 (UniProt O75582) |  | 0.013 |  | 0.237 | 0.025 |  | -0.039 | 0.029 | 0.121 | -0.017
SCYL3 isoform 2 (UniProt Q8IZE3) |  | 0.004 | 0.008 | -0.01 | 0.012 | -0.012 | -0.061 | -0.002 | 0.022 | 0.005
SLC1A3 (UniProt P43003) |  | -0.099 | -0.043 | -0.127 | -0.1 | -0.01 | -0.047 | 0.043 | -0.095 | 
RNF185 (UniProt Q96GF1) |  |  | 0.009 | -0.081 | -0.013 | 0.055 | -0.055 | -0.074 | 0.1 | 
RNF220 isoform 3 (UniProt Q5VTB9) |  |  |  |  | -0.059 |  |  | 0.385 | 0.201 | 
RNF26 (UniProt Q9BY78) |  |  | 0.281 |  |  | 0.124 | 0.012 |  |  | 
RBMY1E (UniProt A6NEQ0) |  |  |  | -0.023 | 0.059 | 0.135 | 0.009 | 0.183 | 0.082 | 0.075
RAB3D (UniProt O95716) |  |  | -0.113 | 0.032 | -0.08 | 0.034 | 0.074 | 0.036 | 0.094 | 
ROMO1 (UniProt P60602) | 0.087 | -0.066 |  | -0.082 | -0.027 | -0.036 | -0.011 | 0.005 | -0.017 | 
